Experimental data reported in the supplement of paper PMC10849652.
About 7,900 targets were measured; listed, in parts, are those with a hit and a random draw of the rest. About 0.6% of all pairs of compound and target were hits.

Legend:
Assay in all cases: log2 fold change, soluble protein after heating vs DMSO (PISA); higher = thermal stabilisation; K562 cells, 10 uM, 30 min; active = over 0.2 and 3.5 SD of the protein, either way, in both replicates (recomputed)
erlotinib = compound: C#Cc1cccc(Nc2ncnc3cc(OCCOC)c(OCCOC)cc23)c1 [erlotinib]
In short: (§1)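 For each measurement, 10 μM compound was applied for 30 min to K562 cells at 2×10^6 cells/mL. Aliquots were heated for 3 min across 48°C-58°C, pooled, and extracted in PBS with 0.5% NP-40 at 4°C; the supernatant after 21,000xg for 90 min was soluble protein. This was quantified by TMTpro 16plex LC-MS/MS with channel sums equalised, and thermal stability was reported relative to control samples from duplicates, on a log2 fold-change scale.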

[1] = compound: C/C(=N\NC(=O)C1=CC(=CC=C1)S(=O)(=O)N2CCOCC2)/C3=C(C=CC(=C3)Cl)O
In short: as §1

[2] = compound: C1=CC(=C(C=C1Cl)C2=NC3=NC=CN=C3C(=N2)NC4=CC=NC=C4)F
In short: as §1

[3] = compound: C1=CC(=CC=C1C2=NC3=C(N2)C=C(C=C3)C(=O)N)OC4=CC=C(C=C4)Cl
In short: as §1

[4] = compound: C1=CC2=C(C=CC(=C2)/C=C\3/C(=O)NC(=NCC4=CC=CS4)S3)N=C1
In short: as §1

[5] = compound: C1=CC2=NC=CN=C2C=C1/C=C/3\C(=O)NC(=O)S3
In short: as §1

[6] = compound: C1=CC=C(C=C1)C2=NC(=C(N2)C3=CC=NC=C3)C4=CC(=C(C=C4)Cl)O
In short: as §1

[7] = compound: C1=CC=C2C(=C1)C3=NNC4=CC=CC(=C43)C2=O
In short: as §1

[8] = compound: C1CCN(C1)C(=O)NC2=CC=CC(=C2)NC3=NC=C(C(=N3)NCCC4=CN=CN4)Br
In short: as §1

[9] = compound: C1CN(CCC1(CC2=CC=C(C=C2)Cl)N)C3=NC=NC4=C3C=CN4
In short: as §1

IRAK-1-4 Inhibitor I = compound: C1COCCN1CCN2C3=CC=CC=C3N=C2NC(=O)C4=CC(=CC=C4)[N+](=O)[O-] [IRAK-1-4 Inhibitor I]
In short: as §1

ibrutinib = compound: C=CC(=O)N1CCC[C@@H](n2nc(-c3ccc(Oc4ccccc4)cc3)c3c(N)ncnc32)C1 [ibrutinib]
In short: as §1

[10] = compound: CC(=O)c1cnc2ccc(-c3cc(Cl)c(O)c(Cl)c3)nc2c1N[C@H]1CC[C@H](CN(C)C)CC1
In short: as §1

ralimetinib = compound: CC(C)(C)Cn1c(N)nc2ccc(-c3[nH]c(C(C)(C)C)nc3-c3ccc(F)cc3)nc21 [ralimetinib]
In short: as §1

[11] = compound: CC(C)(O)CC(=O)NCCn1ccc2ncnc(Nc3ccc(Oc4cccc(C(F)(F)F)c4)c(Cl)c3)c21
In short: as §1

[12] = compound: CC(C)C1=C2N=C(C=C(N2N=C1)NCC3=CC=CC=C3)NCCCCCCN
In short: as §1

[13] = compound: CC(C)C[C@@H](C=O)NC(=O)[C@H](CC(C)C)NC(=O)[C@H](CC(C)C)NC(=O)OCc1ccccc1
In short: as §1

pinometostat = compound: CC(C)N(C[C@H]1O[C@@H](n2cnc3c(N)ncnc32)[C@H](O)[C@@H]1O)[C@H]1C[C@@H](CCc2nc3cc(C(C)(C)C)ccc3[nH]2)C1 [pinometostat]
In short: as §1

[14] = compound: CC1=C(C(CC(=O)N1)C2=CC=C(C=C2)C(F)(F)F)C(=O)NC3=C(C=C4C(=C3)C=NN4)F
In short: as §1

[15] = compound: CC1=C(C2=C(C=C1)C(=O)C3=CC=CC=C3N2CCCN)C
In short: as §1

Measured: log2 fold change

STARD7 (UniProt Q9NQZ5)
Chain of UniProt Q9NQZ5 (Q9NQZ5 whole entry, looked up): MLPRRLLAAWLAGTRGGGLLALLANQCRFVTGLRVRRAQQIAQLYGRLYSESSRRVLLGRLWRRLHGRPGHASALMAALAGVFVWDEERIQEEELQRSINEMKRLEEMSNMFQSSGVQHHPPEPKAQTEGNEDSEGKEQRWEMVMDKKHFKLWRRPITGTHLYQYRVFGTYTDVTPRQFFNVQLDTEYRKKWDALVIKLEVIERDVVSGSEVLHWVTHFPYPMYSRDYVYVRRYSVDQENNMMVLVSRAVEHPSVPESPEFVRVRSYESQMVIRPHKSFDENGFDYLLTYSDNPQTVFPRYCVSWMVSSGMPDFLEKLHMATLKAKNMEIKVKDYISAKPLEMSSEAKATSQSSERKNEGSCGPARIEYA
inactive: erlotinib -0.021 | [1] 0.084 | [2] 0.024 | [3] 0.086 | [4] 0.031 | [5] 0.009 | [6] 0.017 | [7] 0.067 | [8] 0.006 | [9] -0.029 | IRAK-1-4 Inhibitor I -0.012 | ibrutinib 0.055 | [10] -0.026 | ralimetinib -0.01 | [11] -0.051 | [12] -0.057 | [13] 0.028 | pinometostat -0.009 | [14] -0.019 | [15] -0.003

TELO2 (UniProt Q9Y4R8)
Chain of UniProt Q9Y4R8 (Q9Y4R8 whole entry, looked up): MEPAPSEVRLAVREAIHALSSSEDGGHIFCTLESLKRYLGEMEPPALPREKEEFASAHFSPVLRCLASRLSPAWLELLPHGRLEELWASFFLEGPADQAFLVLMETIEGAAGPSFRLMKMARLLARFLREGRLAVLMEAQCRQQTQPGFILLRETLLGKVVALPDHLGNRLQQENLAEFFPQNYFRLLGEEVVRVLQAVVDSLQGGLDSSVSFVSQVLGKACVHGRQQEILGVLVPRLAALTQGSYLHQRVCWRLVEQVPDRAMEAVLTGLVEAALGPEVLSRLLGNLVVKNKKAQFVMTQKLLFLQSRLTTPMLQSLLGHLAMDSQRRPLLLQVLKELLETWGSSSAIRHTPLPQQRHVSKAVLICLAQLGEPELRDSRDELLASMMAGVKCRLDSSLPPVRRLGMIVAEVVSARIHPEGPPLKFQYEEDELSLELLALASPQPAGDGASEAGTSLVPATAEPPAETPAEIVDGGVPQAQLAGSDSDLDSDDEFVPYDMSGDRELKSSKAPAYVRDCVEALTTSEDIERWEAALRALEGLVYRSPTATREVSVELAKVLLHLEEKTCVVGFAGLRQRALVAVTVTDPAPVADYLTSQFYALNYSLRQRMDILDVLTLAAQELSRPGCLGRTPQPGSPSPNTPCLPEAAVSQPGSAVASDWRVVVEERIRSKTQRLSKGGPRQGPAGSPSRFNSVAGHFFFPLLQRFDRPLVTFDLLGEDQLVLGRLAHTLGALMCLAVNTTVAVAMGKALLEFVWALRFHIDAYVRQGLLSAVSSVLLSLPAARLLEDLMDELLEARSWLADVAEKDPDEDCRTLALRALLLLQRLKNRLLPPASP
inactive: erlotinib 0.043 | [1] 0.102 | [2] -0.185 | [3] -0.031 | [4] -0.039 | [5] 0.019 | [6] -0.037 | [7] 0.053 | [8] 0.046 | [9] -0.076 | IRAK-1-4 Inhibitor I -0.126 | ibrutinib -0.044 | [10] 0.008 | ralimetinib 0.103 | [11] 0 | [12] -0.375 | [13] 0.049 | pinometostat 0.204 | [14] -0.015 | [15] 0.125

TAMM41 isoform 3 (UniProt Q96BW9)
Chain of UniProt Q96BW9 (Q96BW9 whole entry, looked up): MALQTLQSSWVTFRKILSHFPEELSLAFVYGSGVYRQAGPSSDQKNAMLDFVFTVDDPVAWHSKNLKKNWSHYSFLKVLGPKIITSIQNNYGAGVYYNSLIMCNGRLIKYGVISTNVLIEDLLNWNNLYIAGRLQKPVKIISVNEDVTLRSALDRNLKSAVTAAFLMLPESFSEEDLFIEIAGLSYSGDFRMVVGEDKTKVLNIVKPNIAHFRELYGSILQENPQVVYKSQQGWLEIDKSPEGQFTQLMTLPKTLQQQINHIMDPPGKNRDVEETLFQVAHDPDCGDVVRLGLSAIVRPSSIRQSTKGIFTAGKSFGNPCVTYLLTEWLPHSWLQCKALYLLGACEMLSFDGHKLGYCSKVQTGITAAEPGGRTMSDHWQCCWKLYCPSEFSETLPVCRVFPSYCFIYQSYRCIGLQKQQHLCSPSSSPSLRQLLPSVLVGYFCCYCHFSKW
inactive: erlotinib 0.047 | [1] 0.03 | [2] 0.058 | [3] -0.007 | [4] 0.061 | [5] 0.009 | [6] 0.045 | [7] 0.007 | [8] -0.007 | [9] 0.056 | IRAK-1-4 Inhibitor I 0.075 | ibrutinib 0.022 | [10] -0.061 | ralimetinib -0.04 | [11] -0.172 | [12] -0.214 | [13] 0.043 | pinometostat 0.015 | [14] 0.013 | [15] 0.169

TAF9 (UniProt Q16594)
inactive: erlotinib -0.007 | [1] -0.003 | [2] -0.036 | [3] 0.014 | [4] -0.027 | [5] 0.019 | [6] -0.04 | [7] -0.032 | [8] -0.024 | [9] 0.02 | IRAK-1-4 Inhibitor I -0.029 | ibrutinib 0.027 | [10] 0.049 | ralimetinib 0.025 | [11] 0.069 | [12] 0.024 | [13] 0.112 | pinometostat -0.072 | [14] 0 | [15] -0.005

SPG11 (UniProt Q96JI7)
Chain of UniProt Q96JI7 (Q96JI7 whole entry, looked up): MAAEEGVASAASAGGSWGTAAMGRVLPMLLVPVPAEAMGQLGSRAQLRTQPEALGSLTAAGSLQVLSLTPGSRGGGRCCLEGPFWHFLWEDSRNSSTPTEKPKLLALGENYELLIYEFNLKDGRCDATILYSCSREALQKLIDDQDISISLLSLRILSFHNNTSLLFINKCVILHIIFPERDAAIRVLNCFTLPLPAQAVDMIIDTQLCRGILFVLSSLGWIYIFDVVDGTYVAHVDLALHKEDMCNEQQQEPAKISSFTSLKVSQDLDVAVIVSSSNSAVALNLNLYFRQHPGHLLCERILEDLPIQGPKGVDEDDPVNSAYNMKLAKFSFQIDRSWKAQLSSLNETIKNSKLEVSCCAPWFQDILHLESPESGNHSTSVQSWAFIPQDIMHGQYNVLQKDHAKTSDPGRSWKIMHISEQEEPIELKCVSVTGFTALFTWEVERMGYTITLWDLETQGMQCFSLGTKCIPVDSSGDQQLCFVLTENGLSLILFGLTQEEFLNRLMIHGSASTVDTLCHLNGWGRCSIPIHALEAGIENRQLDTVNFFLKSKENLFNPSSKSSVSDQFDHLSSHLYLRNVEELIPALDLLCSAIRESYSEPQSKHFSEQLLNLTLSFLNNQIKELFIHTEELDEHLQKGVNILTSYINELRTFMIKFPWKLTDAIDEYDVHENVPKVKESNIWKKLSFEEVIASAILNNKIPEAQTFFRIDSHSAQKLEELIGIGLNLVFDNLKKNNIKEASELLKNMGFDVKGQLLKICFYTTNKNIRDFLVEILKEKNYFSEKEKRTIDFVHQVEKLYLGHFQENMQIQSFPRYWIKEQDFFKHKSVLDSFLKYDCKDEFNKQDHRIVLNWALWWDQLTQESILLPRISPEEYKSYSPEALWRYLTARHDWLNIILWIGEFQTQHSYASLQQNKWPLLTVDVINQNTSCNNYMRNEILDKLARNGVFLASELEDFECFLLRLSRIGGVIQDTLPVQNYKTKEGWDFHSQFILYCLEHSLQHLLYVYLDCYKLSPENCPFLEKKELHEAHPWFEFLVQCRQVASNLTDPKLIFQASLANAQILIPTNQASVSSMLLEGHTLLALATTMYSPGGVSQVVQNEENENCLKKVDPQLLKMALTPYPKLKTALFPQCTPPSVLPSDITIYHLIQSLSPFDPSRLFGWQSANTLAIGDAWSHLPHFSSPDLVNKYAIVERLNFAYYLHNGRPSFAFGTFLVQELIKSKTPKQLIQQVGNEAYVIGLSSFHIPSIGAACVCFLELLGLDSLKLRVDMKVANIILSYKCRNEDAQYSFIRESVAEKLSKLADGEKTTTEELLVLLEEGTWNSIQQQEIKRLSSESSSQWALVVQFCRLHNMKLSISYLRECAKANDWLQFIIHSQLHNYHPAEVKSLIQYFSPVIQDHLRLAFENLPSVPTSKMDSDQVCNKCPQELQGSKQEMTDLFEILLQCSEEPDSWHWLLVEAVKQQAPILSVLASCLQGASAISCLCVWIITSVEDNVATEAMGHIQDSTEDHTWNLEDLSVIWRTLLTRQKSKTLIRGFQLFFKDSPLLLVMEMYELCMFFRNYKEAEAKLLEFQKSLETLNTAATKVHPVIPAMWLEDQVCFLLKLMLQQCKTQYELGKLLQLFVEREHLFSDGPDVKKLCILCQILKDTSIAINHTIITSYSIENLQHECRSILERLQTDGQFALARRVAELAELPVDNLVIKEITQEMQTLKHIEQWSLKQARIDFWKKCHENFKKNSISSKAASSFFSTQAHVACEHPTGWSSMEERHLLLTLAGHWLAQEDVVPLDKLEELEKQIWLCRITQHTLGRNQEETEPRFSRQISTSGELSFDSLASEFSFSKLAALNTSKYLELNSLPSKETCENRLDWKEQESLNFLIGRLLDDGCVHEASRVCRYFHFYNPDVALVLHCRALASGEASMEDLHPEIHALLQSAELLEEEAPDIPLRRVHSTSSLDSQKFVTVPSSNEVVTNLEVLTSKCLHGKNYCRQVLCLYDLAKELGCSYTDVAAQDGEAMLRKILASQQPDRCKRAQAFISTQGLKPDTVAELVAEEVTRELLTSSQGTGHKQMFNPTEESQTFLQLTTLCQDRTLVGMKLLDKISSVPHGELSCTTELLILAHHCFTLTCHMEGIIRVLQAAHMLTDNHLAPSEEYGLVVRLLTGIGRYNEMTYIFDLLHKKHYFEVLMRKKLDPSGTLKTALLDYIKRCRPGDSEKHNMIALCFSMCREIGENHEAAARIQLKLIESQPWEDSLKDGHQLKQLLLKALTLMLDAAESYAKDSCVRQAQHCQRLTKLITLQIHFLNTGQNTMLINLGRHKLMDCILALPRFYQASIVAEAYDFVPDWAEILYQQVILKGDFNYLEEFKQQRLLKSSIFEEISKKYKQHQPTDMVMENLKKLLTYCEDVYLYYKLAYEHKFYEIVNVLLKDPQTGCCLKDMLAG
inactive: erlotinib 0.586 | [1] 0.148 | [2] -0.089 | [3] -0.084 | [4] 0.128 | [5] -0.108 | [6] -0.275 | [7] -0.073 | [8] 0.405 | [9] -0.002 | IRAK-1-4 Inhibitor I -0.027 | ibrutinib 0.128 | [10] -0.065 | ralimetinib -0.151 | [11] 0.103 | [12] 0.051 | [13] 0.405 | pinometostat 0.035 | [14] 0.03 | [15] 0.097

SLC38A7 (UniProt Q9NVC3)
inactive: erlotinib 0.009 | [1] -0.003 | [2] 0.071 | [3] 0.058 | [4] 0.024 | [5] 0.088 | [7] 0.006 | [8] 0.011 | [9] 0.097 | IRAK-1-4 Inhibitor I 0.035 | ibrutinib 0.073 | [10] 0.092 | ralimetinib 0.205 | [11] -0.085 | [13] -0.024 | pinometostat 0.033 | [14] -0.009 | [15] 0.007
active: [6] 0.441 | [12] -0.751

SPINDOC (UniProt Q9BUA3)
inactive: erlotinib -0.013 | [1] -0.017 | [2] -0.01 | [3] -0.044 | [4] 0.036 | [5] 0.074 | [6] -0.063 | [7] -0.066 | [8] -0.129 | [9] 0.09 | IRAK-1-4 Inhibitor I 0.029 | ibrutinib 0.089 | [10] 0.017 | ralimetinib 0.084 | [11] -0.01 | [12] 0.103 | [13] 0 | pinometostat 0.075 | [14] 0.093 | [15] -0.24

SMCHD1 (UniProt A6NHR9)
inactive: erlotinib 0.006 | [1] 0.171 | [2] -0.272 | [3] 0.043 | [4] 0.325 | [5] 0.046 | [6] -0.007 | [7] -0.422 | [8] -0.153 | IRAK-1-4 Inhibitor I -0.268 | ibrutinib -0.007 | [10] -0.344 | ralimetinib 0.108 | [11] 0.068 | [12] -0.067 | [13] 0.038 | pinometostat 0.092 | [14] -0.08 | [15] 0.406
active: [9] -0.564

TBC1D5 isoform 2 (UniProt Q92609)
active: [12] -0.325
inactive: erlotinib 0.019 | [1] 0.111 | [2] -0.03 | [3] -0.041 | [4] 0.044 | [5] 0.032 | [6] -0.049 | [7] 0.027 | [8] -0.003 | [9] -0.078 | IRAK-1-4 Inhibitor I -0.022 | ibrutinib -0.01 | [10] -0.009 | ralimetinib 0.023 | [11] -0.179 | [13] 0.076 | pinometostat 0.003 | [14] 0.01 | [15] 0.02

SLC25A39 (UniProt Q9BZJ4)
active: [12] -0.673
inactive: erlotinib -0.072 | [1] -0.217 | [2] 0.038 | [3] 0.062 | [4] 0.193 | [5] 0.118 | [6] -0.042 | [7] -0.046 | [8] -0.186 | [9] 0.112 | IRAK-1-4 Inhibitor I 0.037 | ibrutinib 0.032 | [10] 0.068 | ralimetinib -0.035 | [11] -0.112 | [13] 0.035 | pinometostat 0.294 | [14] -0.129 | [15] -0.11

SP1 (UniProt P08047)
active: [15] -0.312
inactive: erlotinib -0.055 | [1] -0.03 | [2] -0.046 | [3] 0.043 | [4] 0.006 | [5] 0.01 | [6] 0.001 | [7] -0.031 | [8] 0.047 | [9] -0.019 | IRAK-1-4 Inhibitor I 0.013 | ibrutinib 0.024 | [10] 0.029 | ralimetinib -0.049 | [11] -0.031 | [12] -0.05 | [13] 0.064 | pinometostat 0.04 | [14] 0.043

STARD9 (UniProt Q9P2P6)
inactive: erlotinib 0.026 | [1] 0.117 | [2] -0.089 | [3] 0.119 | [4] 0.06 | [5] 0 | [6] -0.131 | [7] 0.005 | [8] -0.003 | [9] -0.099 | IRAK-1-4 Inhibitor I -0.121 | ibrutinib 0.161 | [10] 0.091 | ralimetinib 0.068 | [11] -0.156 | [12] -0.066 | [13] 0.085 | pinometostat 0.083 | [14] -0.053 | [15] -0.07

SRP68 (UniProt Q9UHB9)
active: [15] -0.345
inactive: erlotinib 0.047 | [1] 0.034 | [2] -0.043 | [3] -0.071 | [4] 0.011 | [5] 0.01 | [6] 0.002 | [7] -0.087 | [8] 0.015 | [9] -0.107 | IRAK-1-4 Inhibitor I -0.118 | ibrutinib -0.037 | [10] 0.014 | ralimetinib 0.071 | [11] -0.065 | [12] -0.272 | [13] 0.065 | pinometostat 0.145 | [14] -0.016

SMAD9 (UniProt O15198)
inactive: erlotinib -0.001 | [1] 0.086 | [2] 0.101 | [3] -0.055 | [4] 0 | [5] -0.012 | [6] -0.111 | [7] -0.098 | [8] 0.113 | [9] -0.076 | IRAK-1-4 Inhibitor I -0.033 | ibrutinib 0.007 | [10] -0.092 | ralimetinib -0.087 | [11] -0.022 | [12] 0.005 | [13] 0.06 | pinometostat 0.024 | [14] 0.039 | [15] 0.017

STAT6 (UniProt P42226)
Chain of UniProt P42226 (P42226 whole entry, looked up): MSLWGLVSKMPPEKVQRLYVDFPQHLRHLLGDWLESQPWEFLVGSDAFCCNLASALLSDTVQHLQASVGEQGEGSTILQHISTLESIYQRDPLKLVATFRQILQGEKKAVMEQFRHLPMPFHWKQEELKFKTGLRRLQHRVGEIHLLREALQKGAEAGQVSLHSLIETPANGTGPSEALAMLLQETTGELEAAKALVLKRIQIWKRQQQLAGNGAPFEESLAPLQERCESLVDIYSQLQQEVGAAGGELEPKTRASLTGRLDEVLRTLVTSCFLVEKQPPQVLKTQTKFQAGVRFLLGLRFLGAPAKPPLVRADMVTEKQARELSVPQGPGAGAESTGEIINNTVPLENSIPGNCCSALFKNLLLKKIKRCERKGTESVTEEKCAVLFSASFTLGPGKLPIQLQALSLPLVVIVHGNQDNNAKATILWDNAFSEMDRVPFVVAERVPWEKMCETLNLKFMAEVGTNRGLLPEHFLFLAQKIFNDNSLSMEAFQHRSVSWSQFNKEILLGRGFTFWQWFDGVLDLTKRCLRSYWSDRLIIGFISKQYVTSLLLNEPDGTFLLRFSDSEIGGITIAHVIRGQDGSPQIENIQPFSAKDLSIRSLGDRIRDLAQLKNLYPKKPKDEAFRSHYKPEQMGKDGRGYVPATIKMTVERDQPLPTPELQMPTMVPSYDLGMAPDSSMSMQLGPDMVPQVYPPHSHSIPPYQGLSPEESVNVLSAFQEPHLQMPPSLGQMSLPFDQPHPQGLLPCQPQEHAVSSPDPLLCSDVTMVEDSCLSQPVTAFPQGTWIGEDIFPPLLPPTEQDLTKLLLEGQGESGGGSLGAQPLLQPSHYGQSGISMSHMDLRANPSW
inactive: erlotinib 0.082 | [1] 0.061 | [2] 0.12 | [3] 0.018 | [4] 0.022 | [5] -0.032 | [6] 0.025 | [7] -0.026 | [8] -0.063 | [9] 0.04 | IRAK-1-4 Inhibitor I -0.145 | ibrutinib 0.031 | [10] -0.222 | ralimetinib 0.054 | [11] -0.128 | [12] -0.058 | [13] 0.007 | pinometostat 0.11 | [14] 0.125 | [15] -0.048

STRN (UniProt O43815)
inactive: erlotinib -0.03 | [1] 0 | [2] 0.033 | [3] 0.013 | [4] -0.008 | [5] 0.005 | [7] 0.025 | [8] -0.124 | [9] 0.053 | IRAK-1-4 Inhibitor I 0.029 | ibrutinib 0.073 | [10] -0.046 | ralimetinib 0.13 | [11] -0.023 | [12] 0.03 | [13] -0.066 | pinometostat -0.002 | [14] -0.037 | [15] 0
active: [6] 0.213
